Results published in PubChem BioAssay (NCI).
Compounds without any hit were thinned out: in the full panel of roughly 83,000, 20% have a hit.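 Method: cells in 96-well plates; compound added at one concentration; 48 h incubation; percent growth measured; values under 10 scored active.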 Values without a mark were called inactive. Active and inactive are the calls of the source.

Test system: CCRF-CEM leukemia
Assay: NCI-60 one-dose screen, 48 h (100 = growth as untreated, 0 = no growth, -100 = all killed)
Details: 10 µM unless noted
Protocol: Growth inhibition of the CCRF-CEM human tumor cell line is measured as a screen for anti-cancer activity. Cells are grown in 96 well plates and exposed to the test compound for 48 hours. Compounds are tested at a single concentration, which is 10^-5 M for most compounds. The reported endpoint is percent growth (GI% or GIPRCNT), where numbers from 0 - 100% represent growth inhibition, and numbers from -100% - 0 represent cell death. For example, a value of 40 represents 60% growth inhibition. A value of 0 means no net growth occurred over the course of the experiment. A value of -40 indicates 40% of cells at the beginning of the experiment died by the end of the experiment. A value of -100 means all cells are dead at the end of the experiment.
NCI-60 Human Tumor Cell Lines Screen was performed using the standard one-dose NCI protocol, which is described in more detail at https://dtp.cancer.gov/discovery_development/nci-60/default.htm.
Compounds with GIPRCNT values below 10 were considered active. Activity score was based on GIPRCNT using the following formula: […]
Score is 0 for GIPRCNT values of 100 or above, 50 for GIPRCNT values of 0, and 100 for GIPRCNT values of -100.

| SMILES | growth |
| --- | --- |
| Nc1cc2nc3ccccc3sc-2cc1=O | 18.4% |
| COC(=O)[C@H](C(C)C)n1c(=O)c2cc(OC)c(OC)cc2c2cnc3[nH]ccc3c21 | 39% |
| Cn1c2ccccc2c2c3c(c4c5ccccc5n(CCCCCC#N)c4c21)C(=O)N(O)C3=O | 3.22% (active) |
| CN(C)c1ccc(/C=C\C2=[N+](C)c3ccccc3C2(C)C)cc1 | 14.6% |
| CCOC(=O)c1cnc2ccc(Br)cc2c1Nc1cccc(S(=O)(=O)NC)c1 | 105% |
| NS(=O)(=O)c1ccc(-n2ncc3c(=O)[nH]c(CN4CCN(c5cc6c(cc5F)c(=O)c(C(=O)O)cn6C5CC5)CC4)nc32)cc1 | 93.4% |
| CCC(=O)Oc1ccc(/C(=C(\C)c2ccccc2)c2ccc(OCCN(CC)CC)cc2)cc1 | 77.8% |
| COc1cc(-c2c3c(nc4c2c(C)nn4-c2ccccc2)-c2ccccc2C(=O)C3=O)cc(OC)c1OC | 54.4% |
| CC1=N/C(=C\c2cccc(Br)c2)C(=O)O1 | 107% |
| O=C1/C(=C\c2cn(C(=O)c3ccc(Cl)cc3)c3ccccc23)c2ccccc2N1c1c(Cl)cccc1Cl | 111% |
| O=C1c2cc3c(cc2-c2c1c1cc(Cl)c(Cl)cc1c(=O)n2CCCn1ccnc1)OCO3 | 2.94% (active) |
| COc1ccc(C(=O)c2sc3nc(-c4ccccc4OC)ccc3c2N)cc1OC | 26.5% |
| CN1CCN(Cc2ccc(NC(=O)c3[nH]ncc3Nc3ncnc4[nH]ccc34)cc2)CC1 | 4.71% (active) |
| O=C(/C=C\c1cccc([N+](=O)[O-])c1)c1ccccc1 | -23.9% (active) |
| O=C(CCCCN1CCOCC1)Nc1ccc(Cn2nnc3c2C(=O)c2nnn(Cc4ccc(NC(=O)CCCCN5CCOCC5)cc4)c2C3=O)cc1 | -1.29% (active) |
| Cc1sc2nc3[nH]/c(=C\c4ccc(Cl)cc4)c(=O)n3c(=O)c2c1C | 90.2% |
| C[C@@]1(N2C(=O)OC[C@@H]2c2ccccc2)C(=O)N([C@H](CC(=O)N2CCC(N3CCCCC3)CC2)C(=O)NCc2cccc(C(F)(F)F)c2)[C@@H]1/C=C/c1ccccc1 | 42.6% |
| O=S(=O)(NCCCNc1cc(-c2cn(-c3ccccc3)nc2-c2ccccc2)ccn1)c1ccc(C(F)(F)F)cc1 | 50.2% |
| COCCCNc1nc(NC(=O)c2ccc(F)cc2C)cc(-c2cccnc2)n1 | 96.5% |
| CC(=O)Oc1ccc(Nc2c3ccccc3nc3ccccc23)cc1 | -8.66% (active) |

| SMILES | growth |
| --- | --- |
| CC/C(=C(\c1ccc(O)cc1)c1ccc(OCCN(C)CCN(C)C(=O)CCCCC(=O)c2c(C)[nH]c(/C=C3\N=C(c4ccc[nH]4)C=C3OC)c2C)cc1)c1ccccc1 | 45.6% |
| CC(=O)Nc1ccc2c(c1)c(NC(C)=O)nn2C(=O)Nc1ccc(Cc2ccccc2)cc1 | 89.8% |
| NC(N)=Nc1ccc(S(=O)(=O)O)cc1 | 108% |
| CCOC(=S)SCc1ccc(Cl)cc1 | 130% |
| O=[N+]([O-])c1cccc(-c2nc3sccn3c2-c2ccnc(NCCCNS(=O)(=O)c3ccc(F)cc3)n2)c1 | 1.95% (active) |
| N#CC1=C(N)Oc2c(ccc3ccccc23)C1c1cccs1 (stereo not given) | 5.17% (active) |
| CNC(=O)c1cc(Oc2ccc3nc(NC(=O)Nc4ccc(CN5CCOCC5)c(C(F)(F)F)c4)sc3c2)ccn1 | 17.7% |
| CCN(CC)CC#CCOC(=O)[C@]1(C)CCC[C@@]2(C)[C@H]1CC(C=O)=C1C=C(C(C)C)CC[C@@H]12 | 50.4% |
| O=C(/C=C/c1ccc(Cl)cc1)c1ccc(O)c(CN2CCN(c3cc4c(cc3F)c(=O)c(C(=O)O)cn4C3CC3)CC2)c1 | 43.9% |
| COc1ccc(C/C(C)=C(\c2ccc(OCCN3CCCCCC3)cc2)c2ccc(OC(=O)C3CCCCC3)cc2)cc1 | 49.7% |
| CCCCCCCCCCCCCCCCCCNC(=O)[C@H]1CSC(c2ccc(OC)c(F)c2)N1 (stereo not given in full) | -14.4% (active) |
| Cc1cc(Nc2nc(N3CCN(C)CC3)nc3ccccc23)n[nH]1 | 65.3% |
| COc1cc(NCCCCN=C(N)NC(N)=NC(C)C)c2ncccc2c1 | 48.8% |
| CCOC(=O)c1ccc2c(c1)nc(/C=C/c1ccc(Cl)cc1)n2-c1cc(C(C)(C)C)[nH]n1 | 13.5% |
| COc1ccc(CCN2CC=Cn3c2nc2ccccc2c3=O)cc1 | 18.7% |
| CC(=O)C1=C(O)C=C2Oc3c(C(=O)/C=C/c4c(Cl)cccc4Cl)c(O)c(C)c(O)c3[C@]2(C)C1=O | -25.3% (active) |
| COC1C/C(=N\O)C2OC(c3ccccc3)OCC2O1 (stereo not given) | 96.1% |
| Cc1ccc(Nc2c(C(N)=O)cnc3ccc(-c4csc(N)n4)cc23)cc1 | 104% |
| O=c1[nH]c(-c2ccccn2)nc2sc3c(c12)CCCCC3 | 26.7% |
| COc1ccc(-c2nn(-c3ccccc3)cc2/C=C2\SC(=O)NC2=O)cc1 | 91.9% |
